# Measured values reported in the supplement of paper PMC8728848.
# Many of the other results were omitted from the sample, so the strongest signals are more common in it than they were.
# Experiments:
# Assay in all cases: glycan array binding signal (z-score within array); higher = stronger binding
# Details in all cases: glycan notation: IUPAC condensed, linker removed
# [1] = target: GlcNAc(b1-3)Gal(b1-4)GlcNAc(b1-3)Gal(b1-4)GlcNAc(b1-3)Gal(b1-4)GlcNAc(b1-3)Gal(b1-4)GlcNAc(b1-2)[GlcNAc(b1-3)Gal(b1-4)GlcNAc(b1-3)Gal(b1-4)GlcNAc(b1-3)Gal(b1-4)GlcNAc(b1-3)Gal(b1-4)GlcNAc(b1-6)]Man(a1-6)[GlcNAc(b1-3)Gal(b1-4)GlcNAc(b1-3)Gal(b1-4)GlcNAc(b1-3)Gal(b1-4)GlcNAc(b1-3)Gal(b1-4)GlcNAc(b1-2)Man(a1-3)]Man(b1-4)GlcNAc(b1-4)[Fuc(a1-6)]GlcNAc
# Summary of the method: (§1)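 Arrays were curated from the Consortium for Functional Glycomics database, 3228 in total, and kept only where the protein sequence was available. Binding is expressed as a within-array Z-score. This score was averaged across arrays of the same protein sequence at different concentrations or buffers and across linkers, and negative values can be read as non-binding.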
# [2] = target: GlcNAc(b1-3)[GlcNAc(b1-6)]GalNAc
# Summary of the method: as §1
# Man(a1-2)Man(a1-3)Man = target: Man(a1-2)Man(a1-3)Man
# Summary of the method: as §1
# Man(a1-3)[Man(a1-6)]Man = target: Man(a1-3)[Man(a1-6)]Man
# Summary of the method: as §1
# [3] = target: Neu5Ac(a2-3)Gal(b1-3)GalNAc(b1-4)Gal(b1-4)Glc
# Summary of the method: as §1
# [4] = target: Neu5Ac(a2-3)Gal(b1-3)GlcNAc
# Summary of the method: as §1
# [5] = target: Neu5Ac(a2-3)Gal(b1-3)GlcNAc(b1-3)Gal(b1-4)GlcNAc
# Summary of the method: as §1
# [6] = target: Neu5Ac(a2-3)Gal(b1-3)GlcNAc(b1-6)GalNAc
# Summary of the method: as §1
# [7] = target: Neu5Ac(a2-3)Gal(b1-3)[Fuc(a1-4)]GlcNAc(b1-3)Gal(b1-3)[Fuc(a1-4)]GlcNAc
# Summary of the method: as §1
# [8] = target: Neu5Ac(a2-3)Gal(b1-4)GlcNAc(b1-2)Man(a1-3)[Neu5Ac(a2-6)Gal(b1-4)GlcNAc(b1-2)Man(a1-6)]Man(b1-4)GlcNAc(b1-4)GlcNAc
# Summary of the method: as §1
# [9] = target: Neu5Ac(a2-3)Gal(b1-4)GlcNAc(b1-3)Gal(b1-4)GlcNAc(b1-2)Man(a1-3)[Neu5Ac(a2-3)Gal(b1-4)GlcNAc(b1-3)Gal(b1-4)GlcNAc(b1-2)Man(a1-6)]Man(b1-4)GlcNAc(b1-4)GlcNAc
# Summary of the method: as §1
# [10] = target: Neu5Ac(a2-3)Gal(b1-4)GlcNAc(b1-3)Gal(b1-4)GlcNAc(b1-3)Gal(b1-4)GlcNAc(b1-2)Man(a1-3)[Neu5Ac(a2-3)Gal(b1-4)GlcNAc(b1-3)Gal(b1-4)GlcNAc(b1-3)Gal(b1-4)GlcNAc(b1-2)Man(a1-6)]GalNAc
# Summary of the method: as §1
# [11] = target: Neu5Ac(a2-3)Gal(b1-4)GlcNAc(b1-3)Gal(b1-4)GlcNAc(b1-3)[Neu5Ac(a2-3)Gal(b1-4)GlcNAc(b1-3)Gal(b1-4)GlcNAc(b1-6)]GalNAc
# Summary of the method: as §1
# [12] = target: Neu5Ac(a2-3)Gal(b1-4)GlcNAc(b1-6)[Neu5Ac(a2-3)Gal(b1-3)]GalNAc
# Summary of the method: as §1
# [13] = target: Neu5Ac(a2-3)Gal(b1-4)[Fuc(a1-3)]GlcNAc(b1-3)GalNAc
# Summary of the method: as §1
# [14] = target: Neu5Ac(a2-3)Gal(b1-4)[Fuc(a1-3)]GlcNAc(b1-6)[Gal(b1-3)]GalNAc
# Summary of the method: as §1
# [15] = target: Neu5Ac(a2-6)Gal(b1-4)GlcNAc(b1-2)Man(a1-3)Man(b1-4)GlcNAc(b1-4)GlcNAc
# Summary of the method: as §1
# [16] = target: Neu5Ac(a2-6)Gal(b1-4)GlcNAc(b1-2)Man(a1-3)[Neu5Ac(a2-6)Gal(b1-4)GlcNAc(b1-2)Man(a1-6)]Man(b1-4)GlcNAc(b1-4)[Fuc(a1-6)]GlcNAc
# Summary of the method: as §1
# [17] = target: Neu5Ac(a2-6)Gal(b1-4)GlcNAc(b1-2)[Neu5Ac(a2-6)Gal(b1-4)GlcNAc(b1-4)]Man(a1-3)[GlcNAc(b1-4)][Neu5Ac(a2-6)Gal(b1-4)GlcNAc(b1-2)[Neu5Ac(a2-6)Gal(b1-4)GlcNAc(b1-6)]Man(a1-6)]Man(b1-4)GlcNAc(b1-4)GlcNAc
# Summary of the method: as §1
# [18] = target: Neu5Ac(a2-6)Gal(b1-4)GlcNAc(b1-3)Gal(b1-4)[Fuc(a1-3)]GlcNAc(b1-3)Gal(b1-4)[Fuc(a1-3)]GlcNAc
# Summary of the method: as §1
# [19] = target: Neu5Ac(a2-8)Neu5Ac(a2-3)Gal(b1-3)GalNAc(b1-4)[Neu5Ac(a2-8)Neu5Ac(a2-3)]Gal(b1-4)Glc
# Summary of the method: as §1
# Neu5Ac(b2-6)GalNAc = target: Neu5Ac(b2-6)GalNAc
# Summary of the method: as §1
# [20] = target: Neu5Gc(a2-3)Gal(b1-3)[Fuc(a1-4)]GlcNAc
# Summary of the method: as §1
binder,measurement,setting,value
BIp1-His (Cryptococcus neoformans) (protein) MFTKIFVALFAATAVLSAPVESAEKRITHTGRATFYSPSVGIGACGWQNTDEELVVALNAPQYALNADHNCGQSVRITNEQNGNQEIAKVVDLCPGCNDGDLDMSPALFGALNNNDFDQGVFPISWNFLPRDDTSSSN,glycan array binding signal (z-score),[1],0.882
same,glycan array binding signal (z-score),[2],-0.522
same,glycan array binding signal (z-score),Man(a1-2)Man(a1-3)Man,-0.136
same,glycan array binding signal (z-score),Man(a1-3)[Man(a1-6)]Man,0.728
same,glycan array binding signal (z-score),[3],-0.565
same,glycan array binding signal (z-score),[4],-0.217
same,glycan array binding signal (z-score),[5],0.65
same,glycan array binding signal (z-score),[6],1.86
same,glycan array binding signal (z-score),[7],-0.526
same,glycan array binding signal (z-score),[8],-0.064
same,glycan array binding signal (z-score),[9],-0.11
same,glycan array binding signal (z-score),[10],2.41
same,glycan array binding signal (z-score),[11],-0.12
same,glycan array binding signal (z-score),[12],-1.36
same,glycan array binding signal (z-score),[13],1.32
same,glycan array binding signal (z-score),[14],0.648
same,glycan array binding signal (z-score),[15],0.176
same,glycan array binding signal (z-score),[16],0.617
same,glycan array binding signal (z-score),[17],-0.066
same,glycan array binding signal (z-score),[18],-0.059
same,glycan array binding signal (z-score),[19],1.77
same,glycan array binding signal (z-score),Neu5Ac(b2-6)GalNAc,-0.971
same,glycan array binding signal (z-score),[20],-0.455
